Measured values taken from PubChem BioAssay (Tox21).
Results filed as inconclusive are left out. Activity calls are given as the source filed them. The call rests on the fitted dose curve; in most records, active means well fitted curve in the direction sought with a large enough effect in the signal ratio in the repeat runs (not every such curve was filed as active); inconclusive means weak or mixed curves, or a change in a side signal; inactive means no such curve, though single readings can be large or run the other way; the % refers to the signal ratio.

Experiment: qHTS assay to identify small molecule agonists of the NFkB signaling pathway (AID 1159509)
Details: NFkB-bla ME-180 cells, beta-lactamase FRET ratio, 5 h; series mostly up to 61 µM
Excerpt: National Center for Advancing Translational Sciences [NCATS]
NIH Chemical Genomics Center [NCGC]
U.S. Environmental Protection Agency [EPA]
National Institutes of Environmental Health Sciences [NIEHS]
National Toxicology Program [NTP]
U.S. Food and Drug Administration [FDA]
Transcription factors and their stimulated target gene expression play pivotal roles across many cellular processes including responses to environmental stimuli. Proper regulation of associated pathways is critical to maintain cell health and function. Constitutive activation of transcription factor pathways has been implicated in tumors as it may block cellular functions such as apoptosis and lead to invasion and metastasis. One important transcription factor that stimulates gene expression in response to cytokines, UV radiation, and other stimuli is nuclear factor-kappa B (NFkB). To measure activation of the NFkB pathway, the CellSensor NFkB-bla ME-180 cell line (Life Technologies, Carlsbad, CA) that stably expresses beta-lactamase reporter gene under the regulation of a NF-kB response element was used. This assay allows measurement of the NFkB pathway activity induced by compounds in a ME-180 cell line. This system quantitates NF-kB activity using a FRET-based assay system where beta-lactamase expression disrupts FRET, allowing for fluorescent measurement of activity. This cell line has been used to screen the Tox21 10K compound library and to identify compounds that induce the NFkB pathway activity.
Tox21 Assay Protocol Summary:
NFkB-bla ME-180 cells were dispensed at 2,000 cells/6 uL of assay medium per well into black wall/clear-bottom 1536-well plates using a Multidrop Combi (ThermoFisher Scientific, Waltham, MA) dispenser. After the assay plates were incubated at 37 C and 5% CO2 for an overnight, 23 nL of compounds dissolved in DMSO, positive controls or DMSO only was transferred to the assay plate by a Pintool station (Kalypsys, San Diego, CA). The assay plates were incubated at 37 C and 5% CO2 for 5 hr. One uL of LiveBLAzer B/G FRET substrate (Life Technologies) was added using a Flying Reagent Dispenser (Aurora Discovery, San Diego, CA) and the plates were incubated at room temperature for 1.5 hr. Fluorescence intensity (405 nm excitation, 460 nm and 530 nm emissions) was measured using an Envision plate reader (PerkinElmer, Shelton, CT).

Row | SMILES | outcome
1 | CC1(N)CCC(C(C)(C)N)CC1 (stereo not given) | inactive
2 | CCC(C)(CCC(C)C)C(=O)[O-].CCC(C)(CCC(C)C)C(=O)[O-].[Zn+2] (stereo not given) | inactive
3 | COc1ccc(N=Nc2cc(C)c(N=Nc3ccc(S(=O)(=O)O)cc3)cc2OC)cc1 | inactive
4 | CCCCCCCCCCCCCCCC(=O)NCCO | inactive
5 | CCOC(=O)C(C)(C)C | inactive
6 | CCC(O)C(C)(C)C (stereo not given) | inactive
7 | CC1CCC(C(C)(C)S)C(=O)C1 (stereo not given) | inactive
8 | Cc1ncc([N+](=O)[O-])n1CC(O)CCl (stereo not given) | inactive
9 | CC(=O)N1CCN(c2ccc(O)cc2)CC1 | inactive
10 | Oc1ccccc1Cc1ccccc1O | inactive
11 | Cc1nc2ccccc2c(=O)o1 | inactive
12 | O=c1[nH]c(=O)c2ccccc2o1 | inactive
13 | O=S(=O)(O)c1cc(O)ccc1O | inactive
14 | COC(OC)C(C)c1ccccc1 (stereo not given) | inactive
15 | O=c1cc(O)c(Cl)c[nH]1 | inactive
16 | OCCCCCCCl | inactive
17 | CCOC(=O)OCC/C(SC(=O)OCC)=C(\C)N(C=O)Cc1cnc(C)nc1N | inactive
18 | COc1cccc2sc(N)nc12 | inactive
19 | COc1cc([N+](=O)[O-])ccc1N | inactive
20 | C=CCOCC(O)CCl (stereo not given) | inactive

Row | SMILES | outcome
21 | NC(=O)C1(N2CCCCC2)CCN(CCCC(=O)c2ccc(F)cc2)CC1 | inactive
22 | CCC(=O)c1ccc(O)cc1 | inactive
23 | C=CC(C)(O)CC/C=C(\C)CC (stereo not given) | inactive
24 | CC(C)(C)NCCO | inactive
25 | C=CCOc1c(Br)cc(Br)cc1Br | inactive
26 | CCCCCCCCCCCCC1CO1 (stereo not given) | inactive
27 | C[C@@H]1C[C@H]2[C@@H]3C[C@H](F)C4=CC(=O)C=C[C@]4(C)[C@@]3(F)[C@@H](O)C[C@]2(C)[C@@]1(O)C(=O)CO | inactive
28 | CCS(=O)(=O)CCn1c([N+](=O)[O-])cnc1C | inactive
29 | CC(C)(C)c1ccc(C=O)cc1 | inactive
30 | CCN(CCO)c1cccc(C)c1 | inactive
31 | CC(=O)N(CC(O)CO)c1c(I)c(C(=O)NCC(O)CO)c(I)c(C(=O)NCC(O)CO)c1I (stereo not given) | inactive
32 | CC(C)CCO | inactive
33 | CCCCCCCCCCC | inactive
34 | Cc1cccc(C(=O)O)c1[N+](=O)[O-] | inactive
35 | CCOC(=O)CC(CC(=O)OCC)(OC(C)=O)C(=O)OCC | inactive
36 | F[Si-2](F)(F)(F)(F)F | inactive
37 | CCOC(=O)CC#N | inactive
38 | CC(=O)OCC(=O)[C@@]1(O)[C@H](OC(C)=O)C[C@H]2[C@@H]3CCC4=CC(=O)C=C[C@]4(C)[C@@]3(F)[C@@H](O)C[C@@]21C | inactive
39 | NS(=O)(=O)c1ccccc1OC(F)(F)F | inactive
40 | CCCCCCCC[Si](OCC)(OCC)OCC | inactive
